{"source": "PubChem BioAssay AID977611", "origin": "cited, not measured here", "assay": "PubChem AID 977611", "conditions": "PDB protein-ligand complexes, literature Kd", "note": "In all, about 3,900 compounds went through this assay and about 3,900 (100%) were called active. The limit is not given here; nearly all actives have Kd up to about 4200 µM. The set was probably picked from earlier hits. Some of the results follow. Non-standard residues stand in square brackets, D forms with d. Square brackets hold non-standard residues; d marks the D form. Residues, ends and D or L forms follow the SMILES beside them. Peptide text beside a SMILES is read from it. *: point of attachment. Lys(Me3) = C[N+](C)(C)CCCC[C@H](N)C(=O)O; Orn(CH(NH2)2) = NC(N)NCCC[C@H](N)C(=O)O; For = O=C*"}
{"molecule": "H-QQHHLGGAKQAGDV-OH", "values": [{"measurement": "Kd", "setting": "protein: FIBRONECTIN-BINDING PROTEIN A, PDB entry 4b60", "result": "3.7 µM (active)"}]}
{"molecule": "H-KSAVTTVVNP-OH", "values": [{"measurement": "Kd", "setting": "protein: Integrin beta-1-binding protein 1, PDB entry 4dx9", "result": "5 µM (active)"}]}
{"molecule": "H-LESKPYNPFEEEEED-OH", "values": [{"measurement": "Kd", "setting": "protein: C-terminal domain of EH domain-containing protein 1, PDB entry 2ksp", "result": "57 µM (active)"}]}
{"molecule": "H-FNYESTGPFTAK-OH", "values": [{"measurement": "Kd", "setting": "protein: EH domain-containing protein 1 C-terminal domain, PDB entry 2kfh", "result": "2400 µM (active)"}]}
{"molecule": "H-FNYESTNPFTAK-OH", "values": [{"measurement": "Kd", "setting": "protein: EH domain-containing protein 1 C-terminal domain, PDB entry 2kff", "result": "245 µM (active)"}]}
{"molecule": "H-FNYESTDPFTAK-OH", "values": [{"measurement": "Kd", "setting": "protein: EH domain-containing protein 1 C-terminal domain, PDB entry 2kfg", "result": "1200 µM (active)"}]}
{"molecule": "COC1=CC=C2CC3C4CC5OCOC5CC4CCN3C[C@H]2[C@@H]1OC", "note": "(some centres undefined)", "values": [{"measurement": "Kd", "setting": "protein: Putative regulatory protein, PDB entry 3vw2", "result": "17.9 µM (active)"}]}
{"molecule": "Cc1cc2c([nH]1)NC(=O)N([C@@H]1O[C@H](CO)[C@@H](O)[C@H]1O)C2", "values": [{"measurement": "Kd", "setting": "protein: NupC family protein CNT-7C8C, PDB entry 4pd8", "result": "0.94 µM (active)"}]}
{"molecule": "CC[C@H](C)[C@H](NC(=O)[C@H](CC(=O)O)NC(=O)[C@@H](N)CC(=O)O)C(=O)N[C@@H](CO[P+](O)(O)O)C(=O)N[C@@H](CC(C)C)C(=O)N[C@@H](CC(C)C)C(=O)N[C@@H](CCCCN)C(=O)O", "values": [{"measurement": "Kd", "setting": "protein: human GGA1(Golgi-localizing, ?-adaptin ear homology domain, ARF-interacting) VHS domains, PDB entry 1ujk", "result": "0.27 µM (active)"}]}
{"molecule": "H-DDISLLK-OH", "values": [{"measurement": "Kd", "setting": "protein: human GGA1(Golgi-localizing, ?-adaptin ear homology domain, ARF-interacting) VHS domains, PDB entry 1ujj", "result": "0.8 µM (active)"}]}
{"molecule": "Cc1nc2ccccc2c(-c2ccc3c(c2)CCCO3)c1[C@H](OC(C)(C)C)C(=O)O", "values": [{"measurement": "Kd", "setting": "protein: Integrase IN CCD (H171T mutant), PDB entry 4tsx", "result": "10.3 µM (active)"}]}
{"molecule": "CN(C)Cc1c[nH]c2c(CCCO)cccc12", "values": [{"measurement": "Kd", "setting": "protein: Phospholipase A2 VRV-PL-VIIIa, PDB entry 4qgd", "result": "0.037 µM (active)"}]}
{"molecule": "C[C@H](N)C(=O)N[C@@H](CO[P+](O)(O)O)C(=O)N[C@@H](CCC(N)=O)C(=O)N[C@@H](CCC(=O)O)C(=O)N[C@@H](Cc1ccc(O)cc1)C(=O)O", "values": [{"measurement": "Kd", "setting": "protein: Mediator of DNA damage checkpoint protein 1(MDC1/NFBD1), PDB entry 2azm", "result": "2.2 µM (active)"}]}
{"molecule": "H-TNEFYA-OH", "values": [{"measurement": "Kd", "setting": "protein: the PDZ Tandem of Syntenin 1, PDB entry 1ybo", "result": "160 µM (active)"}]}
{"molecule": "H-DAEFRA-OH", "values": [{"measurement": "Kd", "setting": "protein: 3D6 FAB ANTIBODY, PDB entry 4onf", "result": "0.0012 µM (active)"}]}
{"molecule": "H-TNLYML-OH", "values": [{"measurement": "Kd", "setting": "protein: E. coli UDP-N-acetylglucosamine acyltransferase (LpxA), PDB entry 4j09", "result": "17 µM (active)"}]}
{"molecule": "H-TYKFFEQ-OH", "values": [{"measurement": "Kd", "setting": "protein: adaptor protein complex 4 (AP-4) mu4 subunit C-terminal domain D190A mutant, PDB entry 4mdr", "result": "40.6 µM (active)"}]}
{"molecule": "Oc1ccc(F)cc1O", "values": [{"measurement": "Kd", "setting": "protein: Protocatechuate 3,4-dioxygenase alpha chain 3,4-PCD, PDB entry 4whq", "result": "75 µM (active)"}, {"measurement": "Kd", "setting": "protein: Protocatechuate 3,4-dioxygenase alpha chain 3,4-PCD, PDB entry 4whr", "result": "75 µM (active)"}, {"measurement": "Kd", "setting": "protein: Protocatechuate 3,4-dioxygenase alpha chain 3,4-PCD, PDB entry 4whs", "result": "75 µM (active)"}]}
{"molecule": "H-MFAAFDYIA-OH", "values": [{"measurement": "Kd", "setting": "protein: 3-phosphoinositide-dependent protein kinase 1 PDK1, PDB entry 4rrv", "result": "0.04 µM (active)"}]}
{"molecule": "CSCC[C@H](NC(=O)[C@@H](N)CC(=O)O)C(=O)N[C@@H](Cc1ccc(O)cc1)C(=O)N[C@@H](C)C(=O)O", "note": "(H-DMYA-OH)", "values": [{"measurement": "Kd", "setting": "protein: E3 ubiquitin-protein ligase RNF31 HOIP PUB Domain, PDB entry 4p0b", "result": "0.29 µM (active)"}]}
{"molecule": "Cc1ccc(-c2cc3c(NC[P+](O)(O)O)ncnc3s2)cc1", "values": [{"measurement": "Kd", "setting": "protein: Farnesyl pyrophosphate synthase, human FPPS, PDB entry 4lph", "result": "9.2 µM (active)"}]}
{"molecule": "Cc1ccc(-c2cc3c(NC([P+](O)(O)O)[P+](O)(O)O)ncnc3s2)cc1", "values": [{"measurement": "Kd", "setting": "protein: Farnesyl pyrophosphate synthase, human FPPS, PDB entry 4lpg", "result": "55.6 µM (active)"}]}
{"molecule": "N#Cc1c(Oc2ccc(F)c(NC(=O)Cc3cccc(C(F)(F)F)c3)c2)ccc2nc(NC(=O)C3CC3)sc12", "values": [{"measurement": "Kd", "setting": "protein: Serine/threonine-protein kinase B-raf, PDB entry 4ksp", "result": "0.0016 µM (active)"}]}
{"molecule": "O=C(c1ccccc1Nc1cccc(C(F)(F)F)c1)N(O)CC[C@@H](c1ccc(Cl)c(Cl)c1)[P+](O)(O)O", "values": [{"measurement": "Kd", "setting": "protein: 1-DEOXY-D-XYLULOSE 5-PHOSPHATE REDUCTOISOMERASE, PDB entry 3zhz", "result": "0.09 µM (active)"}]}
{"molecule": "O=C(c1ccccc1Cn1cncn1)N(O)CC[C@@H](c1ccc(Cl)c(Cl)c1)[P+](O)(O)O", "values": [{"measurement": "Kd", "setting": "protein: 1-DEOXY-D-XYLULOSE 5-PHOSPHATE REDUCTOISOMERASE, PDB entry 3zi0", "result": "0.04 µM (active)"}]}
{"molecule": "O=C(c1ccccc1)N(O)CC[C@@H](c1ccc(Cl)c(Cl)c1)[P+](O)(O)O", "values": [{"measurement": "Kd", "setting": "protein: 1-DEOXY-D-XYLULOSE 5-PHOSPHATE REDUCTOISOMERASE, PDB entry 3zhx", "result": "0.21 µM (active)"}]}
{"molecule": "CC(C)C[C@H](NC(=O)[C@H](CC(=O)O)NC(=O)CNC(=O)[C@H](CCCN=C(N)N)NC(=O)CNC(=O)[C@H](Cc1cnc[nH]1)NC=O)C(=O)NCC(=O)N[C@@H](CCCN=C(N)N)C(=O)N[C@@H](CC(C)C)C(=O)N[C@@H](CCCCN)C(=O)N[C@@H](CCCCN)C(N)=O", "note": "(For-HGRGDLGRLKK-NH2)", "values": [{"measurement": "Kd", "setting": "protein: Integrin alpha V beta 6, PDB entry 4um9", "result": "0.0085 µM (active)"}]}
{"molecule": "CC(C)C[C@H](NC(=O)[C@H](Cc1cnc[nH]1)NC(=O)[C@H](CO)NC(=O)[C@H](CO)NC(=O)[C@H](Cc1cnc[nH]1)NC(=O)[C@H](C)NC(=O)[C@@H](N)CCCN=C(N)N)C(=O)N[C@@H](CCCCN(C)C)C(=O)N[C@@H](CO)C(=O)N[C@@H](CCCCN)C(=O)N[C@@H](CCCCN)C(=O)NCC(=O)N[C@@H](CCC(N)=O)C(=O)N[C@@H](CO)C(=O)N[C@H](C(=O)O)[C@@H](C)O", "values": [{"measurement": "Kd", "setting": "protein: Tumor suppressor p53-binding protein 1, 53BP1 tandem Tudor domains, PDB entry 2mwo", "result": "20 µM (active)"}]}
{"molecule": "CSCC[C@H](NC(=O)[C@H](CC(C)C)NC(=O)[C@H](CCCCN(C)C)NC(=O)[C@H](CCCCN)NC(=O)[C@H](Cc1cnc[nH]1)NC(=O)[C@H](CCCN=C(N)N)NC(=O)[C@H](CO)NC(=O)[C@@H](NC(=O)[C@@H](N)CO)[C@@H](C)O)C(=O)N[C@@H](Cc1ccccc1)C(=O)N[C@@H](CCCCN)C(=O)N[C@H](C(=O)O)[C@@H](C)O", "values": [{"measurement": "Kd", "setting": "protein: Tumor suppressor p53-binding protein 1, 53BP1 tandem Tudor domains, PDB entry 2mwp", "result": "0.9 µM (active)"}]}
{"molecule": "CC(C)C[C@H](NC(=O)[C@@H](NC(=O)[C@H](CCCC[N+](C)(C)C)NC(=O)[C@H](CCCNC(N)N)NC(=O)[C@@H](N)Cc1cnc[nH]1)C(C)C)C(=O)N[C@@H](CCCNC(N)N)C(=O)O", "note": "(H-H[Orn(CH(NH2)2)][Lys(Me3)]VL[Orn(CH(NH2)2)]-OH)", "values": [{"measurement": "Kd", "setting": "protein: Polycomb protein EED, PDB entry 3jpx", "result": "235 µM (active)"}]}
{"molecule": "CC(C)C[C@H](NC(=O)[C@@H](NC(=O)[C@H](CCCC[N+](C)(C)C)NC(=O)[C@H](CCCNC(N)N)NC(=O)[C@H](Cc1cnc[nH]1)NC(=O)[C@@H](N)CCCNC(N)N)C(C)C)C(=O)N[C@H](C=O)CCCNC(N)N", "note": "(H-[Orn(CH(NH2)2)]H[Orn(CH(NH2)2)][Lys(Me3)]VL[Orn(CH(NH2)2)]-aldehyde)", "values": [{"measurement": "Kd", "setting": "protein: Polycomb protein EED residues 77-441, PDB entry 3ij1", "result": "20 µM (active)"}]}
{"molecule": "CC(C)C[C@H](NC(=O)[C@@H](NC(=O)[C@@H](CCCC[N+](C)(C)C)NC(=O)[C@H](CCCNC(N)N)NC(=O)[C@H](Cc1cnc[nH]1)NC(=O)[C@@H](N)CCCNC(N)N)C(C)C)C(=O)N[C@@H](CCCNC(N)N)C(=O)O", "values": [{"measurement": "Kd", "setting": "protein: JMJD2A-tudor, PDB entry 2qqs", "result": "0.4 µM (active)"}]}
